From the supplement of paper PMC6555819

Tests used:
Test in all cases: PBM binding z-score (relative to random genomic background probes); higher = stronger binding; sequences stand for … in GC…GCGATTGACAGCGTAGAATGAAGG
[1] = system: PPARg:RXRa DBDmut IVT, anti-RXR (DBD mutation: RXRa K156A/R161A, NR concentration 270 nM, RXRa partner concentration 90 nM)
In short: (§1)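 Scanned fluorescence from custom Agilent 4×180K protein-binding microarrays was regression-normalized. Binding z-scores use random background probes as reference. Ligand-free nuclear receptor dimers were incubated on the arrays for 1 h and detected with antibodies against each partner (one per run).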

[2] = system: PPARg:RXRa IVT, anti-PPARg (NR concentration 270 nM, RXRa partner concentration 90 nM)
In short: as §1

[3] = system: PPARg DBDmut:RXRa IVT, anti-PPARg (DBD mutation: PPARg1 K132A/R137A, NR concentration 270 nM, RXRa partner concentration 90 nM)
In short: as §1

[4] = system: PPARg DBDmut IVT, anti-PPARg (DBD mutation: PPARg1 K132A/R137A, NR concentration 270 nM)
In short: as §1

[5] = system: PPARg homodimer (NR concentration 180 nM)
In short: as §1

[6] = system: PXR:RXRa (NR concentration 270 nM, RXRa partner concentration 90 nM)
In short: as §1

[7] = system: PXR homodimer (NR concentration 270 nM)
In short: as §1

[8] = system: RARa:RXR (NR concentration 270 nM, RXRa partner concentration 90 nM)
In short: as §1

[9] = system: RARa homodimer (NR concentration 270 nM)
In short: as §1

[10] = system: RARb:RXRa (NR concentration 270 nM, RXRa partner concentration 90 nM)
In short: as §1

[11] = system: RARb homodimer (NR concentration 270 nM)
In short: as §1

[12] = system: RARg:RXRa (NR concentration 270 nM, RXRa partner concentration 90 nM)
In short: as §1

[13] = system: RARg homodimer (NR concentration 270 nM)
In short: as §1

[14] = system: RXRa DBDmut IVT, anti-RXR (DBD mutation: RXRa K156A/R161A, NR concentration 90 nM)
In short: as §1

[15] = system: RXRa homodimer (NR concentration 180 nM)
In short: as §1

[16] = system: THRa:RXRa (NR concentration 90 nM, RXRa partner concentration 90 nM)
In short: as §1

[17] = system: THRa homodimer (NR concentration 90 nM)
In short: as §1

[18] = system: VDR homodimer (NR concentration 270 nM)
In short: as §1

Row | Sequence | PBM binding z-score [1] | PBM binding z-score [2] | PBM binding z-score [3] | PBM binding z-score [4] | PBM binding z-score [5] | PBM binding z-score [6] | PBM binding z-score [7] | PBM binding z-score [8] | PBM binding z-score [9] | PBM binding z-score [10] | PBM binding z-score [11] | PBM binding z-score [12] | PBM binding z-score [13] | PBM binding z-score [14] | PBM binding z-score [15] | PBM binding z-score [16] | PBM binding z-score [17] | PBM binding z-score [18]
1 | CTCGAAAAGTCGTGCTCAGGTGAGTATACCAAAC | -0.109 | 0.391 | 0.0169 | 0.325 | 1.15 | 0.0376 | 0.0183 | 0.523 | -0.119 | 0.264 | 0.216 | 0.157 | -0.0265 | 0.322 | 0.0508 | 1.75 | 0.807 | -0.43
2 | TCATATAGGTAAAAGGTGAATGTCGGTGTGGTAA | 5.52 | 5.08 | 1.42 | 1.7 | 1.98 | 1.71 | 0.679 | 2.97 | 1.84 | 1.86 | 1.88 | 1.75 | 1.04 | 1.81 | 2.85 | 1.5 | 0.686 | 0.531
3 | AATACAGGGTCATCGTAGGCCAGTGTACGCACAG | 2.67 | 4.1 | 1.31 | 0.904 | 2.51 | 4.95 | 0.408 | 5.01 | 1 | 4.35 | 3.7 | 5.65 | 5.19 | 3.59 | 6.76 | 4.57 | 1.49 | 2.98
4 | ATCTCTAGGTAAGACTCAGTTCAGTGGAGAACGC | 1.76 | 1.05 | 0.655 | 0.595 | 1.2 | 1.32 | 1.24 | 0.355 | 0.601 | 0.727 | 0.868 | 0.285 | 0.403 | 0.304 | 0.0842 | 0.884 | 0.583 | 1.57
5 | TCTCGGAGGACACGGAAGGTCAGAGCTCGACATC | 1.04 | 1.13 | -0.462 | -0.403 | 1.27 | 2.53 | 0.114 | 2.45 | -0.138 | 3.44 | 3.98 | 3.49 | 4.48 | 0.816 | 2.31 | 3.45 | 1.37 | 1.01
6 | CCGACTGGGGGAGAAAGGTTACCATACCATCCGG | 1.08 | 2.68 | 1.16 | 2.68 | 1.76 | 2 | 0.501 | 2.74 | 0.727 | 1.68 | 2.12 | 2.37 | 1.74 | -0.115 | 2.39 | 1.84 | 0.416 | 0.562
7 | AATACAGGGTCACTAGGCGAGAGTAGGTACGAAT | 3.92 | 5.14 | 1.72 | 0.921 | 2.09 | 3.16 | 0.858 | 4.27 | 1.4 | 4.29 | 3.24 | 5.21 | 5.18 | 2.87 | 5.73 | 3.48 | 1.41 | 2.82
8 | CCTTACCGGTCACTGACAGGTTATAGCATTTGGA | 0.892 | 1.17 | 0.534 | 0.217 | 2.23 | 1.01 | 0.467 | 1.29 | 1.61 | 3.06 | 2.7 | 3.19 | 3.15 | 0.586 | 1.2 | 1 | 0.662 | 0.617
9 | TCTATTAGTTGACTAGGGCAACCGAAACAGCGGA | 3.04 | 3.38 | 0.37 | 0.987 | 1 | 0.491 | 0.269 | 0.566 | 0.68 | 0.994 | 0.778 | 0.736 | 0.586 | 1.31 | 0.703 | 0.514 | 0.147 | 0.286
10 | TAGCCTAGGTCCGATCGGGCCAGTATACGCTATA | -1.07 | -0.553 | -0.601 | -1.51 | -1.58 | -1.01 | -1.16 | -1.17 | -1.53 | -1 | -0.854 | -0.722 | -0.738 | -0.969 | -0.677 | 0.334 | -0.898 | -0.952
11 | AGTACAGGGTCACTAGGCCAGAGTAGGTACGAAT | 3.37 | 5.52 | 0.92 | 0.785 | 2.13 | 3.07 | 0.0901 | 4.21 | 0.585 | 4.23 | 3.49 | 5.25 | 5.26 | 2.61 | 5.43 | 3.41 | 1.04 | 2.39
12 | AATACAGGGTCATCGTAGGGCAGAGTACGCACAG | 3.16 | 4.29 | 1.4 | 0.756 | 3.57 | 5.4 | 0.861 | 5.26 | 0.97 | 4.7 | 3.67 | 6.04 | 5.73 | 3.64 | 7.22 | 4.59 | 1.42 | 3.02
13 | AATACAGGGTCACTAGGCCGGAGTAGGTACGAAT | 3.1 | 5.05 | 0.885 | 0.938 | 1.34 | 2.98 | 0.306 | 3.81 | -0.208 | 3.97 | 3.18 | 5.13 | 4.62 | 2.81 | 5.28 | 3.4 | 1.2 | 2.61
14 | AGAATGAGGTTACCAAACATCAGGGAAACGCTTG | 4 | 3.04 | 1.44 | 0.505 | 0.76 | 0.954 | -0.13 | 1.59 | -0.309 | 1.82 | 0.501 | 1.92 | 1.75 | 1.15 | 2.56 | 2.59 | 0.726 | 0.159
15 | ATCGAAGGGTCGACGAGGTGAGTATACACCGTTT | -0.299 | 0.882 | -0.145 | 0.665 | 0.411 | 1.11 | -0.598 | 2.02 | -0.471 | 2.3 | 1.42 | 2.38 | 2.29 | 0.234 | 2.33 | 2.86 | 0.22 | 0.636
16 | AGATTGAGGTTAAGATCAGGGAAACAGAATACAT | 2.1 | 2.29 | 1.37 | 1.38 | 1.06 | 1.3 | 0.986 | 1.87 | 1.33 | 2.08 | 1.42 | 2.1 | 1.78 | 1.36 | 2.48 | 2.7 | 1.12 | 0.928
